Assay outcomes (PubChem BioAssay)
An excerpt weighted towards active compounds, which were near 12% of everything screened.
FMDV inh: foot and mouth disease virus antiviral activity | Potency, µM (titrated, usually from 57.9 µM), most hits filed as inhibitors | hit rate 1.2% among 410,000 | FMDV antiviral cell-based qHTS; calls by dose curve; tested in HEK293T cells; also: read-out not given here; nearly all actives have a fitted effect of over 45% in size
Sm TGR inh: blocks Schistosoma mansoni thioredoxin glutathione reductase. Q962Y6. purified TGR, DTNB reduction, TNB absorbance 405 nm. Potency, µM (titrated, usually from 114 µM), actives largely listed as inhibitors. hit rate 3% among 360,000. AID 485364; active = well fitted inhibition curve with a large enough effect; inconclusive = small, poorly fitted or top-dose-only effect; inactive = no such curve, though single readings can be large or run the other way; also: nearly all actives have a fitted effect of over 60% in size
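Kinetic colorimetric format: TGR-catalysed, NADPH-driven DTNB reduction monitored via TNB absorbance. Enzyme dispensed at 20 nM; compound exposure 15 min at room temperature before reaction start.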
Shiga inhibitor: Shiga toxin inhibition. hit rate 9.2% among 290,000. inhibition, % at 38.7 µM. Vero cells, Shiga toxin protein synthesis inhibition reporter. AID 2315; in the data active = inhibition mostly above about 28%, no sharp cut-off; inactive = mostly below about 43%
Cycloheximide cs: affects cycloheximide protein synthesis inhibition readout, counter-screen. cell reporter, cycloheximide protein synthesis inhibition counterscreen. max response, %. hit rate 12% among 300,000; in the data active = max response mostly above about 13%, no sharp cut-off; inactive = mostly below about 14%; also: read at 38.3 µM for the half of the compounds with a filed dose
Each line names hits and unclear results; the compound was inactive in the other large screens.

CC1CCN(C(=O)c2cccc(NC(=O)c3nsc4ccccc34)c2)CC1	none (no result: Shiga inhibitor, Cycloheximide cs)
CCOC(=O)C1(Cc2cccc(Cl)c2)CCCN(C(=O)c2ccco2)C1 (configuration not stated)	Sm TGR inh inconclusive, Shiga inhibitor 64
Cc1ccsc1/C=N/N1CCN(c2ccccc2)CC1	Shiga inhibitor 60, Cycloheximide cs 71
CCN1CCc2c(sc(NC(=O)c3ccc(C(=O)c4ccccc4)cc3)c2C(N)=O)C1	none
CCC(=O)N1CCc2cc(S(=O)(=O)CCC(=O)N3CCN(c4cccc(C)c4)C(C)C3)ccc21 (configuration not stated)	none (no result: Shiga inhibitor, Cycloheximide cs)
Cc1ccc(-n2c(C)cc(/C=N/NC(=O)CC3(C)OCCO3)c2C)cc1	none
Cc1nn2c(-c3ccncc3)ccnc2c1Cl	none
COc1cc(OC)c(NC(=O)c2oc3ccc4c(c3c2C)C(=O)CC(C)(C)O4)cc1Cl	none (no result: Shiga inhibitor, Cycloheximide cs)
O=S1(=O)c2ccccc2N(Cc2ccc(Cl)cc2F)c2ccccc21	FMDV inh inconclusive (no result: Shiga inhibitor, Cycloheximide cs)
O=C(Nc1ccccc1)C(=O)Nc1ccccn1	Shiga inhibitor 168.5, Cycloheximide cs 62.9 (no result: FMDV inh)
CCN(CC)c1ccc(C(=O)OCC(=O)Nc2ncccn2)cc1	none (no result: Sm TGR inh, Shiga inhibitor, Cycloheximide cs)
COc1ccc(OCC(=O)Nc2ccccc2Cl)cc1	none
COc1ccc(/C=N/NC(=O)c2ccc(COc3ccccc3Cl)o2)cc1	none
COc1cccc(N/C=C/C(=O)c2ccc(Br)cc2)c1	none (no result: Sm TGR inh, Shiga inhibitor, Cycloheximide cs)
COC(=O)c1ccc(CSc2nc(N)cc(N)n2)cc1	Shiga inhibitor 53, Cycloheximide cs 36
Cc1ccccc1N1CCN(C(=O)CN2C(=O)c3ccccc3C2=O)CC1	Shiga inhibitor 198, Cycloheximide cs 38 (no result: FMDV inh)
O=C(Nc1cccc(C(=O)Nc2cc(C(=O)Nc3ccc([S+](=O)([O-])[O-])c4cc([S+](=O)([O-])[O-])cc(SOOO)c34)ccc2F)c1)Nc1cccc(C(=O)Nc2cc(C(=O)Nc3ccc([S+](=O)([O-])[O-])c4cc([S+](=O)([O-])[O-])cc([S+](=O)([O-])[O-])c34)ccc2F)c1	none (no result: Sm TGR inh)
O=C(NC(=S)Nc1ccc(F)c(Cl)c1)C1CC1	Sm TGR inh 16µM, Cycloheximide cs 28
Cc1cccc(-c2nn3c(=O)cc(CN4CCN(C(=O)c5ccccc5Br)CC4)nc3s2)c1	none (no result: Shiga inhibitor, Cycloheximide cs)
CCOP(=O)(CCP(=O)(OCC)OCC)OCC.C[CH2][Sn]([Cl])([Cl])[CH2]C	FMDV inh 2.8µM (no result: Sm TGR inh, Shiga inhibitor, Cycloheximide cs)
Cc1ccc(NC(=O)c2c(C)nn(-c3ccccc3)c2Cl)cc1	Shiga inhibitor 66.1, Cycloheximide cs 35.4
CCOc1cc(CNC(=O)c2ccccc2NC(=O)c2nsc3ccccc23)ccc1OC	none (no result: Shiga inhibitor, Cycloheximide cs)
NS(=O)(=O)c1ccc(NC(=O)CSc2ccccc2)cc1	Cycloheximide cs 20
COc1cccc(C(=O)Nc2ccccc2C(=O)OCc2cc(=O)n3nc(C4CC4)sc3n2)c1	none (no result: Shiga inhibitor, Cycloheximide cs)
Cc1nc2c(=O)n(C)c(=O)[nH]c2n1Cc1ccccc1	Cycloheximide cs 37
Clc1nc(CN2CCCCC2)nc2sc3c(c12)CCCC3	Sm TGR inh 20µM
Cc1nn(-c2ccccc2)c(C)c1C(=O)OCc1ccc(C#N)cc1	Cycloheximide cs 36.4
Cc1ccsc1C(=O)NNC(=O)C1CCCCC1C(=O)O (configuration not stated)	Shiga inhibitor 65.5, Cycloheximide cs 30.9
Cc1sc2nc(C(C)C)nc(SCC(=O)NCc3ccco3)c2c1C	Sm TGR inh 45µM, Cycloheximide cs 32 (no result: FMDV inh)
CCOC(=O)c1ccc(NC(=O)Cn2nc(C)c3nn(-c4ccc(Cl)cc4)c(C)c3c2=O)cc1	none (no result: Shiga inhibitor, Cycloheximide cs)
CCOC(=O)c1c(C)n(C)c2ccc(O)c(CN3CCCCC3)c12	none
N#Cc1ccc(COn2nnc3ccccc32)cc1	Cycloheximide cs 31
COc1ccc(C(=O)NCCn2cc(SCC(=O)Nc3ccc4c(c3)OCCO4)c3ccccc32)cc1	none (no result: Shiga inhibitor, Cycloheximide cs)
CCN(C(=O)CSc1nc2ccccc2n1Cc1ccc(F)cc1Cl)c1ccccc1	none (no result: Shiga inhibitor, Cycloheximide cs)
Brc1ccc(C2=CC(c3ccco3)n3nnnc3N2)cc1 (configuration not stated)	Shiga inhibitor 56.8, Cycloheximide cs 16.5
COc1cccc(NC(=O)c2ccc3c(c2)CCCC3)c1	Shiga inhibitor 73, Cycloheximide cs 49
Cc1cccc(OCC(=O)Nc2ccc3nc(C)sc3c2)c1	Shiga inhibitor 63
CN(N=O)C(=O)N[C@H]1C(O)C(O)C(CO)O[C@@H]1O (some centres not stated)	none (no result: Sm TGR inh, Shiga inhibitor, Cycloheximide cs)
CC(C)(C)c1ccc(NC(=O)N2CCN(c3ccc([N+](=O)[O-])cn3)CC2)cc1	FMDV inh 22µM
O=C(NCCc1ccccc1)c1ccccc1NC(=O)C1CC=CCC1C(=O)O (configuration not stated)	Shiga inhibitor 70, Cycloheximide cs 61
O=C(NCCn1cc(SCC(=O)N2CCOCC2)c2ccccc21)c1ccccc1	Shiga inhibitor 37, Cycloheximide cs 19
COc1cccc(Nc2nnc(-c3cc4ccc(O)cc4oc3=O)s2)c1	none (no result: Shiga inhibitor, Cycloheximide cs)
Cc1ccccc1CC(=O)Nc1cc(C(C)(C)C)on1	Cycloheximide cs 9.7
CN1C(=O)c2[nH]nc(-c3ccc(F)cc3)c2C1c1cccc(O)c1 (configuration not stated)	none (no result: Shiga inhibitor, Cycloheximide cs)
Brc1ccc(-c2nnc(-c3cccc(Br)c3)o2)cc1	none
O=C(Nc1nccs1)c1ccc2c(c1)OCO2	Shiga inhibitor 65, Cycloheximide cs 20
CCOC(=O)CSc1nc2ccsc2c(=O)[nH]1	none
CCCn1c(CCC(=O)Nc2cc(Cl)c(OC)cc2OC)nc2cccnc21	none (no result: Shiga inhibitor, Cycloheximide cs)
O=C(OCCN1CCOCC1)c1ccc2c(c1)OCCO2	Shiga inhibitor 75, Cycloheximide cs 53
Cc1ccccc1C(=O)NNS(=O)(=O)c1ccc(F)cc1	none (no result: Sm TGR inh, Shiga inhibitor, Cycloheximide cs)
CC1CC(C)CN(CC(=O)c2cccs2)C1 (configuration not stated)	Sm TGR inh inconclusive
O=C(N/N=C/c1ccc2c(c1)OCO2)c1ccc2c(c1)OCO2	Shiga inhibitor 72, Cycloheximide cs 42
Cc1ccc(CNC(=O)C2CCN(S(=O)(=O)c3cccs3)CC2)cc1	none
CCN(CC)C(=O)Oc1ccc2c(c1)O/C(=C\c1ccco1)C2=O	Shiga inhibitor 48.6, Cycloheximide cs 27.4
Cc1ccc2nc(SCC(=O)NC(=O)NCc3ccco3)[nH]c2c1	Sm TGR inh inconclusive, Cycloheximide cs 13
Nc1c(-c2nc(-c3cccs3)no2)nnn1-c1cccc(Cl)c1	none (no result: Shiga inhibitor, Cycloheximide cs)
O=C(/C=C/Nc1cccc(F)c1)c1ccco1	Shiga inhibitor 76, Cycloheximide cs 35
CCN(CC)C(=O)c1sc2nc(-c3cccs3)cc(-c3ccc(Cl)cc3)c2c1N	none
CCc1ccc(NC(=S)N(CCCN2CCOCC2)Cc2ccccn2)cc1	Shiga inhibitor 31, Cycloheximide cs 39
COc1ccc(-n2ncc(Cl)c(Cl)c2=O)cc1	FMDV inh 8.91µM, Sm TGR inh inconclusive
Cc1ccc(N2C(=O)NC(=O)/C(=C/c3cnc(-c4ccccc4)nc3)C2=O)cc1C	Sm TGR inh 1.8µM
COC(=O)c1c(C)oc(C)c1S(=O)(=O)NCC1CC1	none
O=C(Nc1nc2ccccc2s1)c1cccc(N2C(=O)CCC2=O)c1	none
COc1ccc(/C=C2\SC(=O)N(CCc3nnc(N)s3)C2=O)cc1	Shiga inhibitor 104, Cycloheximide cs 53
ClCc1csc(-c2ccc(Cl)cc2)n1	Sm TGR inh inconclusive
COc1cccc([C@@H]2Oc3ccc(OC)cc3C(=O)[C@H]2OC(=O)NCc2ccc3c(c2)OCO3)c1	Shiga inhibitor 84, Cycloheximide cs 64 (no result: FMDV inh)
CCc1nc2c(OCCn3cccc3)cccn2c1N(C)C(=O)c1cccs1	none (no result: Sm TGR inh, Shiga inhibitor, Cycloheximide cs)
CC(/C=C/c1ccco1)=N\NC(=O)CNc1ccc2ccccc2c1	none
COc1ccccc1-c1cc2nc(C)c(CCC(=O)NCc3cccc(Cl)c3)c(C)n2n1	FMDV inh inconclusive (no result: Shiga inhibitor, Cycloheximide cs)
